CtBP-E1A blk: qHTS Assay for Inhibitors of the CtBP/E1A Interaction; CtBP / adenovirus E1A interaction (AlphaScreen); AlphaScreen GST-E1A/His-CtBP binding, 1536-well; stronger effect = lower value; activity change, % (no concentration beside the values); 340,000 tested, 0.49% active; in the data active = activity change below about -65%; inconclusive = mostly about -30% to -63%; note: % is set by controls: 0 for no effect and ±100 for the full control effect
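AlphaScreen with 125 nM GST-E1A and 125 nM His-CtBP (5X stocks) in Tris pH 8.0, 300 mM NaCl, BSA, Tween 20, TCEP. Compounds preincubated 2 h at 37 deg C, then glutathione donor/nickel acceptor beads added for 1 h at 37 deg C in dark.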
CBFb RUNX1 block: qHTS Assay for Compounds Blocking the Interaction Between CBF-beta and RUNX1 for the Treatment of Acute Myeloid Leukemia. 230,000 tested, under 10 active. Runt-related transcription factor 1 (Homo sapiens) + Core-binding factor subunit beta …. Potency, µM (titrated, usually from 59.8 µM), for the others: top-dose activity, negative = inhibition, most hits filed as inhibitors. AlphaScreen CBFb-His/RUNX1-biotin binding, biochemical; note: % of control where 0% means no effect
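Read-out: AlphaScreen. Format: His-CBF-beta with biotinylated RUNX1 (30 nM each) preincubated 20 min, compound 15 min, Ni-chelate plus streptavidin beads 90 min; room temperature throughout.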
Gal4-VP16 FLuc: VP16 counterscreen qHTS for inhibitors of ROR gamma transcriptional activity; 310,000 tested, 3.5% active; Drosophila S2 Gal4-VP16 UAS-luciferase, luminescence, 20 h; AID 2546, 2010; Potency, µM (series often up to 53.6 µM), for the others: at the highest dose activity, negative = inhibition, actives largely listed as inhibitors;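 note: Gal4-VP16 expression switched on by copper sulfate through the metallothionein promoter; potency is the fitted concentration of half-maximal effect; % is set by controls: 0 for no effect and ±100 for the full control effect; nearly all actives have a fitted effect of over 50% in size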
RORg inh: qHTS for inhibitors of ROR gamma transcriptional activity; Drosophila S2 Gal4-RORgamma UAS-luciferase reporter, 20 h; Potency, µM (doses to about 53.6 µM), inactives show top-dose activity change, negative = inhibition, most hits filed as inhibitors; 310,000 tested, 5.4% active; note: potency is the fitted concentration of half-maximal effect; % is set by controls: 0 for no effect and ±100 for the full control effect; nearly all actives have a fitted effect of over 60% in size
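Schneider cells (Drosophila), stable Gal4 DBD–ROR gamma + UAS-luc; 1 hr cmpd preincubation; Cu2+ induction 700 uM final; 20 hr ambient; luminescence.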
Six1-Eya2 inh: qHTS Assay for Inhibitors of the Six1/Eya2 Interaction; Homeobox protein SIX1 (Homo sapiens) + Protein phosphatase EYA2 (Homo sapiens), …; activity change, % (concentration not given with the values); AlphaScreen GST-Six1/His-Eya2 binding, biochemical; stronger effect = lower value; AID 651725, 2012; 360,000 tested, 0.56% active; in the data active = activity change below about -65%; inconclusive = mostly about -30% to -63%; note: % is set by controls: 0 for no effect and ±100 for the full control effect
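AlphaScreen with GST-Six1 and His-Eya2 (5X mix: 250 nM and 500 nM), glutathione donor and nickel acceptor beads; buffer 50 mM Tris pH 8.0, 300 mM NaCl, 1 mM TCEP; 1 h at 37 C in the dark.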
MBNL1 CUG block: qHTS Assay for Inhibitors of MBNL1-poly(CUG) RNA binding; TR-FRET MBNL1-His/biotin-(CUG)12 binding, 665/545 ratio; Potency, µM (titrated, usually from 57.5 µM), for the others: at the top dose activity change, negative = inhibition, hits mostly inhibitors; 280,000 tested, 0.036% active; AID 2675, 2010; active = well fitted inhibition curve with a large enough effect in the signal ratio, with a control signal flat, not every such curve was filed as active; inconclusive = small, poorly fitted or top-dose-only effect, or effect the other way, or a change in a side signal; inactive = no such curve, though single readings can be large or run the other way; the % refers to the signal ratio; note: potency is the fitted concentration of half-maximal effect; % is set by controls: 0 for no effect and ±100 for the full control effect
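Compound titration spanned 92 nM–58 uM against the MBNL1-His/biotin-(CUG)12 complex. After 60 min at room temperature with 5 nM streptavidin-XL665 and 0.055 ng/ul terbium anti-His, ratiometric 665/545 nm emission (Ex 340 nm) normalized to controls.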
An asterisk follows results filed as active; ? = inconclusive; . = no result shown; [ ] = another dose, or the depositor's remark. Only some compounds are listed: those with a hit (about 5.5% of all), similar ones and a draw of the others. Unless noted, calls come from the whole dose curve; as a rule, active = well fitted curve in the direction sought with a large enough effect; inconclusive = small, poorly fitted or top-dose-only effect, or another doubt; inactive = no such curve, though single readings can be large; an effect the other way counts as inactive or inconclusive.

SMILES	CtBP-E1A blk	CBFb RUNX1 block	Gal4-VP16 FLuc	RORg inh	Six1-Eya2 inh	MBNL1 CUG block
CCn1cc(C2=NCC(C)O2)c2ccccc21 (centres undefined)	0	-1%	?	18µM*	1	-18%
Cc1cccc(C)c1OCC(=O)NC1CC1	5	.	-4%	?	6	7%
O=C1OCCC1Sc1nnc(-c2ccc(Cl)cc2Cl)o1 (centres undefined)	-12	4%	?	7.9µM*	4	.
CCCc1nc2c(=O)n(C)c(=O)nc-2n(C)n1	-6	?	2.8µM*	1.4µM*	1	.
O=C(NNc1ccccn1)C(c1ccccc1)c1ccccc1	-2	8%	-7%	-21%	8	0%
Cc1ccc(S(=O)(=O)N(C)CC(=O)NNC(=O)Cc2ccccc2F)cc1	9	.	.	.	2	.
N#Cc1cc(Oc2cccc3cccnc23)c(-n2nnc3ccccc32)cc1C#N	0	-2%	6.3µM*	?	0	7%
Cc1ccc(OCCNS(=O)(=O)c2ccc(N3CCCC3=O)cc2)cc1C	0	3%	13µM*	-44%	-3	-12%
O=C(NC(=S)Nc1ccc(CN2CCOCC2)cc1)c1ccc2c(c1)OCCO2	-5	-10%	?	?	-25	-12%
CC1=C(/C=C/C(C)=C/C=C/C(C)=C/C=O)C(C)(C)CCC1	.	-1%[21.7 µM]	?	?	.	.
CC1CN(S(=O)(=O)c2cccc(C(=O)OC/C(O)=C(\C#N)c3nc4ccccc4[nH]3)c2)CC(C)O1 (centres undefined)	-7	?	?	11µM*	-14	-4%
O=S(=O)(c1ccc(Br)s1)N1CCC(Cc2ccccc2)CC1	46	?	-11%	13µM*	30	-20%
O=C(CCCSc1ccc(Cl)cc1)Nc1cc(S(=O)(=O)N2CCOCC2)ccc1O	-3	.	.	.	2	.
CCCCN1C(=O)Cc2c1nc(N)c1c(N)nc(N(CCC)CCC)c(C#N)c21	-10	-23%	22µM*	?	-1	13%
Cc1ccc(S(=O)(=O)N2C[C@H]3C(=O)C[C@@H](c4ccccc4)N(S(=O)(=O)c4ccc(C)cc4)[C@H]3C[C@H]2c2cccs2)cc1	-1	.	.	.	6	.
CC1(C)CC(=O)c2sc(NC(=O)c3ccccc3)nc2C1	.	-3%	6%	56%	.	4%
O=C(O)CCSc1nnc(SCC(=O)NC2CCS(=O)(=O)C2)s1 (centres undefined)	0	.	.	.	-7	.
COc1cc(/C=N/Nc2nncc3ccccc23)cc(OC)c1OC	.	.	11µM*	?	-27	?
CCCCC(NC(=O)c1ccc(C#N)cc1)C(=O)NCCC (centres undefined)	0	.	.	.	0	.
O=C(NNc1nc(-c2ccccc2)cs1)c1ccc(F)cc1	11	-18%	11µM*	2µM*	11	-5%
CC(=O)N1c2ccc3ccccc3c2C2C=CCC2C1c1ccc(Br)cc1 (centres undefined)	.	-1%	-1%	-8%[10 µM]	.	.
CC1CCN(c2ccc(-c3ccc(NC(=O)C(F)(F)F)cc3)nn2)CC1	0	.	-29%	5.6µM*	0	8%
O=C(Nc1nc2ccccc2[nH]1)c1ccc(F)c(S(=O)(=O)N2CCOCC2)c1	?	-9%	?	14µM*	?	-6%
CCC1CCCCN1c1nc(-c2ccncc2)nc2ccccc12 (centres undefined)	-14	5%	-13%	?	-4	21%

Screening data: PubChem BioAssay, National Center for Advancing Translational Sciences (NCATS)
